Measurements from the supplement of paper PMC7411054.
Counter-ions that a name gives are not always drawn.

What was measured:
Conditions in all cases: treatment time: 24 h
A549-GM130-SQSTM1 [1] = test: lowest phenotypically active concentration; higher = less potent
In short: (§1)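 After 24 h at 0.3, 1, 3 or 9 µM, with four wells per treatment, fifteen gene-edited A549, HepG2 and WPMY1 reporter lines carrying BFP, GFP and RFP/FusionRed were imaged live. Each well's live-cell features were expressed relative to solvent control wells. Deviation required ≥3 of 4 wells past the 95th percentile of control Euclidean distances, and reproducibility a median replicate Pearson correlation over the 95th percentile of non-replicates. Phenotypic activity rested on both.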

HepG2-ACTB-RAB5A [2] = test: as above
In short: as §1

WPMY1-GM130-SQSTM1 [3] = test: as above
In short: as §1

A549-ACTB-RAB5A = test: phenotypically active (imaging signature differs from DMSO and reproducible) at any of 0.3-9 uM (binary (1 = active, 0 = inactive)); higher = active
In short: as §1

A549-CANX-COX4 = test: as above
In short: as §1

A549-GM130-SQSTM1 [4] = test: as above
In short: as §1

A549-TP53BP1-CLTA = test: as above
In short: as §1

A549-TUBA1B-RELA [5] = test: as above
In short: as §1

HepG2-ACTB-RAB5A [6] = test: as above
In short: as §1

HepG2-CANX-COX4 = test: as above
In short: as §1

HepG2-GM130-SQSTM1 = test: as above
In short: as §1

HepG2-TP53BP1-CLTA = test: as above
In short: as §1

HepG2-TUBA1B-RELA = test: as above
In short: as §1

WPMY1-ACTB-RAB5A = test: as above
In short: as §1

WPMY1-CANX-COX4 = test: as above
In short: as §1

WPMY1-GM130-SQSTM1 [7] = test: as above
In short: as §1

WPMY1-TP53BP1-CLTA = test: as above
In short: as §1

WPMY1-TUBA1B-RELA = test: as above
In short: as §1

A549-TUBA1B-RELA [8] = test: lowest phenotypically active concentration; higher = less potent
In short: as §1

Row | SMILES | lowest phenotypically active concentration (A549-GM130-SQSTM1 [1]) [µM] | lowest phenotypically active concentration (HepG2-ACTB-RAB5A [2]) [µM] | lowest phenotypically active concentration (WPMY1-GM130-SQSTM1 [3]) [µM] | phenotypically active (A549-ACTB-RAB5A) | phenotypically active (A549-CANX-COX4) | phenotypically active (A549-GM130-SQSTM1 [4]) | phenotypically active (A549-TP53BP1-CLTA) | phenotypically active (A549-TUBA1B-RELA [5]) | phenotypically active (HepG2-ACTB-RAB5A [6]) | phenotypically active (HepG2-CANX-COX4) | phenotypically active (HepG2-GM130-SQSTM1) | phenotypically active (HepG2-TP53BP1-CLTA) | phenotypically active (HepG2-TUBA1B-RELA) | phenotypically active (WPMY1-ACTB-RAB5A) | phenotypically active (WPMY1-CANX-COX4) | phenotypically active (WPMY1-GM130-SQSTM1 [7]) | phenotypically active (WPMY1-TP53BP1-CLTA) | phenotypically active (WPMY1-TUBA1B-RELA) | lowest phenotypically active concentration (A549-TUBA1B-RELA [8]) [µM]
1 | CCCc1cc2c(N3CCN(C4=NCC(C)(C)S4)CC3)ncnc2s1 [MI 2 dihydrochloride] | 9 | 9 | 9 | 0 (inactive) | 0 (inactive) | 1 (active) | 0 (inactive) | 0 (inactive) | 1 (active) | 1 (active) | 1 (active) | 1 (active) | 0 (inactive) | 1 (active) | 0 (inactive) | 1 (active) | 0 (inactive) | 0 (inactive) | 
2 | CO[C@H]1C=CO[C@@]2(C)Oc3c(C)c(O)c4c(O)c(c(/C=N/N5CCN(C)CC5)c(O)c4c3C2=O)NC(=O)C(C)=CC=C[C@H](C)[C@H](O)[C@@H](C)[C@@H](O)[C@@H](C)[C@H](OC(C)=O)[C@@H]1C [Rifampicin] | 9 |  |  | 0 (inactive) | 0 (inactive) | 1 (active) | 0 (inactive) | 0 (inactive) | 0 (inactive) | 1 (active) | 0 (inactive) | 0 (inactive) | 0 (inactive) | 0 (inactive) | 0 (inactive) | 0 (inactive) | 0 (inactive) | 0 (inactive) | 
3 | c1ccc(-c2n[nH]cc2-c2ccnc3ccccc23)nc1 |  |  |  | 0 (inactive) | 0 (inactive) | 0 (inactive) | 0 (inactive) | 1 (active) | 0 (inactive) | 1 (active) | 1 (active) | 1 (active) | 0 (inactive) | 1 (active) | 1 (active) | 0 (inactive) | 0 (inactive) | 0 (inactive) | 9
4 | COCCCOc1ccnc(CS(=O)c2nc3ccccc3[nH]2)c1C (centres undefined) [rabeprazole] |  | 9 |  | 0 (inactive) | 0 (inactive) | 0 (inactive) | 0 (inactive) | 0 (inactive) | 1 (active) | 0 (inactive) | 0 (inactive) | 0 (inactive) | 1 (active) | 0 (inactive) | 0 (inactive) | 0 (inactive) | 0 (inactive) | 0 (inactive) | 
5 | CNC(=C[N+](=O)[O-])NCCSCc1ccc(CN(C)C)o1 [ranitidine] |  |  |  | 0 (inactive) | 0 (inactive) | 0 (inactive) | 0 (inactive) | 0 (inactive) | 0 (inactive) | 0 (inactive) | 1 (active) | 0 (inactive) | 0 (inactive) | 0 (inactive) | 0 (inactive) | 0 (inactive) | 0 (inactive) | 0 (inactive) | 
6 | Cc1c(C)c2c(c(C)c1O)CC[C@@](C)(CCC[C@H](C)CCC[C@H](C)CCCC(C)C)O2 [Tocopherol (R,S)] |  |  |  | 0 (inactive) | 0 (inactive) | 0 (inactive) | 0 (inactive) | 0 (inactive) | 0 (inactive) | 1 (active) | 0 (inactive) | 0 (inactive) | 0 (inactive) | 0 (inactive) | 0 (inactive) | 0 (inactive) | 0 (inactive) | 0 (inactive) | 
7 | Nc1ncnc2c1ncn2[C@@H]1O[C@H](CO)[C@@H](O)[C@H]1O [Adenosine] |  | 9 |  | 0 (inactive) | 0 (inactive) | 0 (inactive) | 0 (inactive) | 0 (inactive) | 1 (active) | 0 (inactive) | 0 (inactive) | 0 (inactive) | 0 (inactive) | 0 (inactive) | 0 (inactive) | 0 (inactive) | 0 (inactive) | 0 (inactive) | 
8 | CC(C)N(CCCNC(=O)Nc1ccc(C(C)(C)C)cc1)C[C@H]1O[C@@H](n2cc(Br)c3c(N)ncnc32)[C@H](O)[C@@H]1O |  | 3 | 9 | 0 (inactive) | 0 (inactive) | 0 (inactive) | 1 (active) | 0 (inactive) | 1 (active) | 1 (active) | 1 (active) | 1 (active) | 1 (active) | 1 (active) | 1 (active) | 1 (active) | 1 (active) | 1 (active) | 
